aSyn 5UTR act – Activators via SNCA 5'UTR binding, MLPCN. alpha-synuclein 5'UTR reporter, activators screen. activity score, % (tested at 7.5 µM), hits read low. 300,000 compounds, 7.1% hits. AID 1814, 2009; in the data active = activity score below about -60%
Active calls of the source: *. The list is a sample of the results.

SMILES	aSyn 5UTR act
CN1Cc2c(N3CCOCC3)nc3sc(C(=O)c4ccc(Br)cc4)c(N)c3c2CC1(C)C	105
CCN(C(=O)c1cc2c(=O)n3ccccc3nc2n1C)C1CCCCC1	-75*
CC1CCc2c(nc3sc4c(c3c2N)CCCC4)C1 (stereo not drawn)	-125*
c1c2c(cc3sc(N4CCOCC4)nc13)OCO2	-64*
Cc1ccc(N/N=C/c2ccncc2)cc1	-120*
c1ccc(CSc2ccc(-c3cccnc3)nn2)cc1	-117*
CC(C)(C)C(=O)Nc1ccc(N=Nc2ccccc2)cc1	79
Cc1cc(C)nc(N/N=C/c2ccccc2)n1	-73*
C/C(N)=C(/C#N)C(=O)CSc1nnc(Nc2ccccc2C)s1	-77*
O=C(CN1CCN(Cc2ccccc2)CC1)N/N=C/C=C/c1ccco1	-95*
CCCN=Cc1sc2ccc(OCC)cc2c1O	-126*
Cc1ccc(OCC(=O)NC2CCCC2)c(C)c1	-67*
CCc1cc2c(=O)c(-c3cscn3)coc2cc1O	-139*
Cc1c(NC(=O)Nc2ccc3c(c2)OCO3)cccc1[N+](=O)[O-]	-96*
COC(=O)c1ccc(/C=N/NC(=O)c2cccc(F)c2)cc1	-134*
CSc1nsc(N/N=C/c2ccccc2)c1C#N	-150*
Cc1ccc(NC(=S)NNC(=O)c2nn(C)cc2Cl)cc1	-90*
O=C(Nc1nnc(CCc2ccccc2)s1)c1ccco1	-87*
CC(O)CNc1nc2sc3c(c2c(=O)n1Cc1ccco1)CCCCC3 (stereo not drawn)	-103*
c1ccc(-n2ncc3c(NCc4cccs4)ncnc32)cc1	-162*
Cc1ccc(C(=O)NCCOc2ccc(Cl)cc2)cc1	-88*
Cc1cc(C)c(C#N)c(SCC(=O)Nc2ccc3c(c2)OCO3)n1	-145*
CCN1CCN(Cc2ccc(NC(=O)c3ccc(C)c(/C=C/c4cnc(Nc5cc(N6CCNCC6)nc(C)n5)cn4)c3)cc2C(F)(F)F)CC1	110
Cc1cc(NC(=O)c2ccc(Br)c([N+](=O)[O-])c2)no1	-81*
O=C(/C=C/c1ccc(Br)cc1)c1ccc(NC2=NCCCS2)cc1	-99*
SMILES	aSyn 5UTR act
COc1ccc(-c2cc(=O)c3ccccc3o2)cc1	-216*
C=CCn1c(C)cc(-c2csc(NC(=O)C3=COCCO3)n2)c1C	-89*
C#CCOc1ccc(C2C3=C(COC3=O)Nc3cc4c(cc32)OCO4)cc1OC (stereo not drawn)	132
CC(C)CN1CCN(Cc2cnc(-c3ccc(Cl)cc3)nc2)CC1CCO (stereo not drawn)	-78*
COc1nc(-c2ccccc2)ccc1-c1noc(-c2ccccc2F)n1	-109*
C=CCn1cnc2c(NCc3ccccc3)ncnc21	-76*
O=C(Nc1ccccc1[N+](=O)[O-])C1COc2ccccc2O1 (stereo not drawn)	-221*
COc1cc2c(cc1NC(=O)Nc1ccccc1)oc1ccccc12	-67*
O=C(NCc1ccccn1)C(=O)Nc1ccccc1	-150*
CCOc1ccc2nc(SCc3ccc(F)cc3)sc2c1	-68*
COCCCNC(=S)NNC(=S)Nc1ccccc1	-65*
Cc1c(C(=O)NC(=S)NCC(C)C)oc2ccccc12	-191*
COC(=O)c1ccc2c(c1)C(=O)/C(=C/c1ccc(C)cc1)O2	-143*
COc1cc(C(=O)Nc2nc3ccccc3[nH]2)cc(OC)c1OC	-76*
Fc1ccc(Nc2nc3ccccc3s2)cc1	-207*
CCC(SC1=Nc2ccccc2C2=NC(CC(C)C)C(=O)N12)C(=O)Nc1ccc2c(c1)OCO2 (stereo not drawn)	-64*
Cc1ccc(OCC(=O)Nc2cccc(C)n2)c(C)c1	-137*
O=C(CSc1nnc2ccccn12)N1CCc2ccccc2C1	-94*
O=C(Nc1nc2ccccc2[nH]1)c1cccc([N+](=O)[O-])c1	-250*
COc1ccc(-c2cc3c(=O)n(CC(=O)NCc4ccc(F)cc4)ncn3n2)cc1	-75*
CC(C)=CC(=O)Nc1ccc(Br)cc1	-191*
Cc1nc(C)c(C(=O)Nc2nc3c(C)cccc3s2)o1	-74*
Cc1ccc(NC(=O)Nc2ccccc2CC[N+](=O)[O-])cc1	-79*
CCOC(=O)Cn1cnc2c(cnn2-c2ccc(Cl)cc2)c1=O	-65*
CC(=O)c1cccc(OCc2cc(C(=O)N3C[C@H]4CC[C@H]3C4)no2)c1	-134*
SMILES	aSyn 5UTR act
Cc1c(OCC(=O)NCc2cccnc2)ccc2c3c(c(=O)oc12)CCC3	-71*
O=C(NCCc1ccccc1)c1c(F)cccc1F	-115*
CCCCNC(=O)Cn1nc([N+](=O)[O-])c([N+](=O)[O-])c1C	-138*
CC(=O)c1cccc(NC(=O)c2cc3nc(C)cc(C)n3n2)c1	-139*
O=C(/C=C/c1ccccc1F)c1ccoc1	-68*
COc1ccccc1Oc1ncnc2c1cnn2-c1ccccc1	-115*
N=C1C(c2nc3ccccc3s2)=C(O)CN1c1ccccc1	-120*
O=C(NC(=S)Nc1ccc2oc(-c3cccnc3)nc2c1)c1cccc(Cl)c1	-115*
COc1ccc(-n2nc(C(=O)NCC(=O)N3CCN(c4ccccc4F)CC3)c3ccccc3c2=O)cc1	-120*
Cc1ccc(OCCCn2c(CO)nc3ccccc32)cc1	-62*
CCC1=NN2C(=N)/C(=C\c3ccc(OCCOc4ccccc4)c(OC)c3)C(=O)N=C2S1	-125*
Cc1ccc(C(=O)CCC2CCCCC2=O)cc1 (stereo not drawn)	-151*
O=c1c(Cl)nc2cc(Cl)ccc2n1CCNc1ncc(C(F)(F)F)cc1Cl	110
CCCN(CC(=O)Nc1cc(Cl)ccc1Cl)C(=O)/C=C/c1ccco1	-68*
CCc1ccc(NCc2nc3ccccc3c(=O)[nH]2)cc1	-138*
O=C(COC(=O)c1cc2ccccc2oc1=O)Nc1ccc(F)cc1F	-169*

From PubChem BioAssay
